Source: PubChem BioAssay (The Scripps Research Institute Molecular Screening Center)
Only some compounds are listed: those with a hit (about 3.5% of all), similar ones and a draw of the others.
TEAD-YAP block – TEAD-YAP interaction inhibition. inhibition, % at 9.12 µM. HEK-TIYL cells, TEAD-Gal4/YAP UAS-luciferase luminescence. AID 1259422. 640,000 tested, 1.4% active; in the data active = inhibition above about 32%
GPR151 ag – activators of human GPR151 | Q8TDV0 | PathHunter beta-arrestin GPR151 cells, luminescence | activation, % at 11.2 µM | 650,000 tested, 1% active | AID 1508602; in the data active = activation above about 4.9%
FBW7 act – activators of human E3 ligase FBW7; 650,000 tested, 0.13% active; AlphaScreen FBW7–phospho-cyclin E peptide binding, activator screen; AID 1259310; normalized activity (activation), % at 26.1 µM; Q969H0; in the data active = normalized activity above about 1.9%;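 also: purified mutant Fbw7 with reduced substrate affinity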
MITF inh – inhibitors of human MITF | AlphaScreen MITF homodimerization, bead proximity signal | inhibition, % at 2.6 µM | 650,000 tested, 0.91% active | AID 1259374; in the data active = inhibition above about 50%
Target sequence (O75030 whole entry, looked up): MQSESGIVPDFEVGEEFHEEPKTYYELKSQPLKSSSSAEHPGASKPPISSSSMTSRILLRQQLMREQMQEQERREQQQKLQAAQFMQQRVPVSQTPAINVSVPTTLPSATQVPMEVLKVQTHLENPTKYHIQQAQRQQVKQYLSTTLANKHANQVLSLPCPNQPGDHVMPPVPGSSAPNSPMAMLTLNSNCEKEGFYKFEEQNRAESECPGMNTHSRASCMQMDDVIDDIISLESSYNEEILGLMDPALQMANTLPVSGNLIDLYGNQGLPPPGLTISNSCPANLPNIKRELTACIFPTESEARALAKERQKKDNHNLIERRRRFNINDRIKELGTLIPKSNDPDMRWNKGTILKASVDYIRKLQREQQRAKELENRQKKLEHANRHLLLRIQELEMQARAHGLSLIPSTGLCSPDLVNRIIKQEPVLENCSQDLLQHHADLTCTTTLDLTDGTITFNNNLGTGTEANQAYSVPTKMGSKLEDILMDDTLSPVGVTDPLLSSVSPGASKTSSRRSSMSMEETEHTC
GPR151 confirm – confirmation of human GPR151 activators; shares compounds with GPR151 ag; GPR151 PathHunter beta-arrestin cells, luminescence, 90 min; % of EA-reagent control over plate median; activation, % at 11.2 µM; 6,700 tested, under 10 active;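 active = mean percent activation across replicates above the confirmation screen cutoff of 4.91%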
GPR119 counter – activates human GPR119 in a GPR151 counter-screen | shares compounds with GPR151 ag | GPR119 PathHunter beta-arrestin cells, luminescence, 90 min; 0 = compound-well median, 100 = enzyme-acceptor control | activation, % at 11.2 µM | 6,700 tested, 0.3% active | AID 1508611;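 active = mean percent activation in the counterscreen above 29.09%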;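 also: counterscreen on off-target GPR119 to flag nonselective hits from the GPR151 activator screen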
Numbers stand for hits.

For CC(O)c1nc2ccccc2[nH]1 (stereo not drawn) the results were TEAD-YAP block inactive, GPR151 ag inactive, FBW7 act inactive and MITF inh inactive.
Screening CC1(C)CC(=O)C=C(NNC(=O)Cc2ccccc2)C1 returned TEAD-YAP block inactive, GPR151 ag inactive, FBW7 act inactive and MITF inh inactive.
Screening O=c1cc(Nc2ccc3c(c2)OCO3)[nH]c(=O)n1-c1ccc(Br)cc1 returned TEAD-YAP block inactive, GPR151 ag 22.2, FBW7 act inactive, MITF inh inactive, GPR151 confirm inactive and GPR119 counter inactive.
For COc1ccc(CCNC(=O)CSc2nc3ccccc3c(=O)n2NC(=O)Cc2ccccc2)cc1OC the results were TEAD-YAP block inactive, GPR151 ag inactive, FBW7 act inactive and MITF inh inactive.
`Cc1ccccc1NC(=O)C1CCC(C)(C(=O)O)C1(C)C` (stereo not drawn) gave TEAD-YAP block inactive, GPR151 ag 5.1, FBW7 act inactive, MITF inh inactive, GPR151 confirm inactive and GPR119 counter inactive.
Cc1c(Cl)cccc1NC(=O)C(=O)NCCO was read as TEAD-YAP block inactive, GPR151 ag 5.2, FBW7 act inactive, MITF inh inactive, GPR151 confirm inactive and GPR119 counter inactive.
Screening COc1cccc(NC(=O)C(CCSC)NC(=O)C2CCC(C)CC2)c1 (stereo not drawn) returned TEAD-YAP block inactive, GPR151 ag 10.2, FBW7 act inactive, MITF inh inactive, GPR151 confirm inactive and GPR119 counter inactive.
For COc1cccc(/C=N/NC(=O)CC(=O)O)c1 the results were TEAD-YAP block inactive, GPR151 ag inactive, FBW7 act inactive and MITF inh inactive.
For Cc1ccc(NC(=O)N2CCOCC2)cc1 the results were TEAD-YAP block inactive, GPR151 ag inactive, FBW7 act inactive and MITF inh inactive.
`COc1ccc2c(c1)C(=NO)c1cc(OC)ccc1-2` gave TEAD-YAP block inactive, GPR151 ag inactive, FBW7 act inactive and MITF inh inactive.
C#CCNc1cc(-c2ccccc2)nc2ncnn12 was read as TEAD-YAP block inactive, GPR151 ag 7.1, FBW7 act inactive, MITF inh inactive, GPR151 confirm inactive and GPR119 counter inactive.
`COc1cc(Nc2nc(NCCN3CCOCC3)nc3c2ncn3-c2ccsc2)cc(OC)c1OC` gave TEAD-YAP block inactive, GPR151 ag inactive, FBW7 act inactive and MITF inh inactive.
Screening CC(C)CC(NC(=O)C(C)NC(=O)CNC(=O)C(NC=O)C(C)C)C(=O)NC(C)C(=O)NC(C(=O)NC(C(=O)NC(C(=O)NC(Cc1c[nH]c2ccccc12)C(=O)NC(CC(C)C)C(=O)NC(Cc1c[nH]c2ccccc12)C(=O)NC(CC(C)C)C(=O)NC(Cc1c[nH]c2ccccc12)C(=O)NC(CC(C)C)C(=O)NC(Cc1c[nH]c2ccccc12)C(=O)NCCO)C(C)C)C(C)C)C(C)C (stereo not drawn) returned TEAD-YAP block 84.3, GPR151 ag 23.5, FBW7 act inactive, MITF inh inactive, GPR151 confirm 13.5 and GPR119 counter 112.6.
Screening C/C(=N\Nc1ccccc1)c1no[n+]([O-])c1C returned TEAD-YAP block inactive, GPR151 ag 6.1, FBW7 act inactive, MITF inh inactive, GPR151 confirm inactive and GPR119 counter inactive.
COc1cccc(OCCOCC(O)CN2CCN(c3ccccc3)CC2)c1 (stereo not drawn) was read as TEAD-YAP block inactive, GPR151 ag inactive, FBW7 act inactive and MITF inh inactive.
`c1ccc(CNc2nc(NCc3ccc4c(c3)OCO4)nc3c2ncn3C2CCCCC2)cc1` gave TEAD-YAP block inactive, GPR151 ag inactive, FBW7 act inactive and MITF inh inactive.
COCCn1c(=N)c(C(=O)NCc2ccco2)cc2c(=O)n3ccccc3nc21 was read as TEAD-YAP block inactive, GPR151 ag 7.3, FBW7 act inactive, MITF inh inactive, GPR151 confirm inactive and GPR119 counter inactive.
COCCN1CCN(Cc2nc(NCc3ccc(C)o3)c3ccccc3n2)CC1 was read as TEAD-YAP block inactive, GPR151 ag 11, FBW7 act inactive, MITF inh inactive, GPR151 confirm inactive and GPR119 counter inactive.
Screening CCc1nnc(NS(=O)(=O)c2ccc(NC(=O)c3ccc(C#N)cc3)cc2)s1 returned TEAD-YAP block inactive, GPR151 ag inactive, FBW7 act inactive and MITF inh inactive.
`CCOc1ccccc1CN1CCN(Cc2cccc(F)c2)CC1CCO` (stereo not drawn) gave TEAD-YAP block inactive, GPR151 ag 5.4, FBW7 act inactive, MITF inh inactive, GPR151 confirm inactive and GPR119 counter inactive.
Cc1ccc(NC(=O)COc2ccc(C(C)C)cc2)cc1 was read as TEAD-YAP block inactive, GPR151 ag 6.4, FBW7 act inactive, MITF inh inactive, GPR151 confirm inactive and GPR119 counter inactive.
